In PubChem BioAssay (EPA / NIEHS):
The source made the active and inactive calls. How the source made its calls: active means hit-call score of the fitted dose curve at least 0.9, where 1 is the maximum; inactive means score below 0.9.

What was measured:
[1] = read-out: Transforming growth factor beta 1 (TGFb1), TGFB1 (gene 7040); assay: BSK_KF3CT_TGFb1: BioMAP Diversity Plus: KF3CT Assay for Transforming growth factor beta 1 (TGFb1) Biomarker Activity (AID 2283072); details: primary human keratinocytes with fibroblasts; actives raise or lower the signal
Procedure, shortened: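 ELISA quantifies TGF-b1 at 24 h post-dose in a primary human skin co-culture of keratinocytes and fibroblasts, with gain or loss judged against DMSO. Parallel SRB total-protein staining flags overt cytotoxicity.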

[2] = read-out: C-C motif chemokine 2 (Homo sapiens) (UniProt P13500); assay: BSK_KF3CT_MCP1: BioMAP Diversity Plus: KF3CT Assay for Monocyte Chemoattractant Protein 1 (MCP1/CCL2) Biomarker Activity (AID 2283073); details: primary human keratinocytes with fibroblasts; actives raise or lower the signal
Procedure, shortened: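 KF3CT skin co-culture (keratinocytes/foreskin fibroblasts), 24 h post-dose; MCP-1 by ELISA; gain/loss of signal fit bidirectionally vs DMSO baseline.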

[3] = read-out: Matrix Metallopeptidase 9 (MMP9), MMP9 (gene 4318); assay: BSK_KF3CT_MMP9: BioMAP Diversity Plus: KF3CT Assay for Matrix Metallopeptidase 9 (MMP9) Biomarker Activity (AID 2283074); details: primary human keratinocytes with fibroblasts; actives raise or lower the signal;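 on AC50: MMP9 protein level quantified by ELISA in the co-culture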
Procedure, shortened: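 MMP-9 quantified by ELISA after 24 h chemical treatment of primary human skin keratinocyte/fibroblast co-cultures; gain or loss fitted against DMSO, with parallel SRB staining (0.1% SRB, 560 nm) for overt cytotoxicity.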

[4] = read-out: urokinase plasminogen activator (uPA), PLAU (gene 5328); assay: BSK_KF3CT_uPA: BioMAP Diversity Plus: KF3CT Assay for urokinase plasminogen activator (uPA) Biomarker Activity (AID 2283075); details: primary human keratinocytes with fibroblasts; actives raise or lower the signal
Procedure, shortened: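 ELISA read-out of uPA 24 h after dosing human skin keratinocytes co-cultured with foreskin fibroblasts. Signal change fitted both ways relative to DMSO; sulforhodamine B on parallel cultures marks overt cytotoxicity.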

CD40, CD40 (gene 958) [5] = assay: BSK_LPS_CD40: BioMAP Diversity Plus: LPS Assay for CD40 Biomarker Activity (AID 2283076); details: primary human HUVEC with PBMC; actives raise or lower the signal
Procedure, shortened: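 ELISA readout of CD40 in HUVEC/PBMC co-culture (BSK_LPS system), 24 h post-dosing; bidirectional curve fit, DMSO baseline; parallel SRB total-protein staining for cytotoxicity.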

[6] = read-out: E-selectin (Homo sapiens) (UniProt P16581); assay: BSK_LPS_Eselectin: BioMAP Diversity Plus: LPS Assay for Eselectin Biomarker Activity (AID 2283077); details: primary human HUVEC with PBMC; actives raise or lower the signal
Procedure, shortened: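 ELISA readout of E-selectin, 24 h post-dose, HUVEC + PBMC co-culture (LPS system). Gain or loss of signal vs DMSO baseline, bidirectional fit.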

[7] = read-out: Interleukin-8 (IL8), CXCL8 (gene 3576); assay: BSK_LPS_IL8: BioMAP Diversity Plus: LPS Assay for Interleukin-8 (IL8) Biomarker Activity (AID 2283078); details: primary human HUVEC with PBMC; actives raise or lower the signal
Procedure, shortened: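 HUVEC + PBMC co-culture, LPS-activated; test chemicals dosed, IL-8 read by ELISA at 24 h. Bidirectional curve fit vs DMSO baseline (gain or loss of signal).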

[8] = BSK_LPS_SRB: Viability Assessment in the BioMAP Diversity Plus: LPS Assay (AID 2283079); details: primary human HUVEC with PBMC;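 further: total protein by sulforhodamine B absorbance as a cytotoxicity measure; measured one day after compound addition; fitted in both directions against DMSO so loss or gain of signal counts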
Procedure, shortened: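 HUVEC + PBMC co-culture, LPS-stimulated; compound 24 h. 10% TCA fix, 0.1% SRB stain, A560. Bidirectional fit vs DMSO.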

[9] = read-out: Interleukin-1 alpha (IL1a), IL1A (gene 3552); assay: BSK_LPS_IL1a: BioMAP Diversity Plus: LPS Assay for Interleukin-1 alpha (IL1a) Biomarker Activity (AID 2283080); details: primary human HUVEC with PBMC; actives raise or lower the signal
Procedure, shortened: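 HUVEC/PBMC co-culture, LPS system; 24 h after dosing; IL-1a by ELISA; gain or loss of signal fitted bidirectionally vs DMSO baseline.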

[10] = read-out: Monocyte Chemoattractant Protein-1 (MCP1), CCL2 (gene 6347); assay: BSK_LPS_MCP1: BioMAP Diversity Plus: LPS Assay for Monocyte Chemoattractant Protein-1 (MCP1) Biomarker Activity (AID 2283081); details: primary human HUVEC with PBMC; actives raise or lower the signal;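 on AC50: secreted MCP-1 protein quantified by ELISA in culture supernatant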
Procedure, shortened: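 ELISA read-out of MCP-1 after 24 h chemical dosing of a human umbilical vein endothelial cell/peripheral blood mononuclear cell co-culture stimulated with LPS. Gain or loss of signal fitted relative to DMSO controls.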

[11] = read-out: Macrophage colony-stimulating factor (MCSF), CSF1 (gene 1435); assay: BSK_LPS_MCSF: BioMAP Diversity Plus: LPS Assay for Macrophage colony-stimulating factor (MCSF) Biomarker Activity (AID 2283083); details: primary human HUVEC with PBMC; actives raise or lower the signal
Procedure, shortened: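 HUVEC + PBMC co-culture (human primary), 24 h post-dose; M-CSF by ELISA; gain/loss of signal fitted bidirectionally vs DMSO baseline.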

[12] = read-out: Tissue Factor, F3 (gene 2152); assay: BSK_LPS_TissueFactor: BioMAP Diversity Plus: LPS Assay for Tissue Factor Biomarker Activity (AID 2283084); details: primary human HUVEC with PBMC; actives raise or lower the signal
Procedure, shortened: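 HUVEC/PBMC co-culture, LPS-activated; CD142 ELISA read 24 h post-dose; bidirectional curve fit vs DMSO negative control.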

[13] = read-out: Tumor necrosis factor (Homo sapiens) (UniProt P01375); assay: BSK_LPS_TNFa: BioMAP Diversity Plus: LPS Assay for Tumour Necrosis Factor alpha (TNFa) Biomarker Activity (AID 2283085); details: primary human HUVEC with PBMC; actives raise or lower the signal;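 on AC50: TNFa protein level quantified by ELISA in the co-culture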
Procedure, shortened: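 TNFa was quantified by ELISA in LPS-activated co-cultures of human endothelial cells and PBMC, 24 h post-dosing. Both increases and decreases versus DMSO were fitted.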

[14] = read-out: Vascular cell adhesion molecule 1 (VCAM1), VCAM1 (gene 7412); assay: BSK_LPS_VCAM1: BioMAP Diversity Plus: LPS Assay for Vascular cell adhesion molecule 1 (VCAM1) Biomarker Activity (AID 2283086); details: primary human HUVEC with PBMC; actives raise or lower the signal
Procedure, shortened: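 VCAM-1 quantified by ELISA in an LPS-activated co-culture of human endothelial cells and peripheral blood mononuclear cells, read 24 h post-treatment. Fitted in both directions versus DMSO; parallel SRB staining flags overt cytotoxicity.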

CD38, CD38 (gene 952) = assay: BSK_SAg_CD38: BioMAP Diversity Plus: SAg Assay for CD38 Biomarker Activity (AID 2283087); details: primary human HUVEC with PBMC; actives raise or lower the signal
Procedure, shortened: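 CD38 quantified by ELISA (fluorescence) in a superantigen-activated endothelial cell–PBMC co-culture at 24 h post-dose. Activity fitted in both directions relative to DMSO; parallel SRB and Alamar Blue cytotoxicity read-outs.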

CD40, CD40 (gene 958) [15] = assay: BSK_SAg_CD40: BioMAP Diversity Plus: SAg Assay for CD40 Biomarker Activity (AID 2283088); details: primary human HUVEC with PBMC; actives raise or lower the signal
Procedure, shortened: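 HUVEC/PBMC co-culture, 24 h post-dose; CD40 by ELISA, fluorescence intensity; bidirectional fit vs DMSO negative control.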

CD69, CD69 (gene 969) = assay: BSK_SAg_CD69: BioMAP Diversity Plus: SAg Assay for CD69 Biomarker Activity (AID 2283089); details: primary human HUVEC with PBMC; actives raise or lower the signal;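 on AC50: cell surface CD69 protein quantified by ELISA with fluorescence detection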
Procedure, shortened: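 Values derive from bidirectional fitting relative to DMSO vehicle. Cells: umbilical vein endothelium plus peripheral blood mononuclear cells, treated 24 h before fluorescent ELISA for CD69.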

[16] = read-out: Monocyte Chemoattractant Protein-1 (MCP1), CCL2 (gene 6347); assay: BSK_SAg_MCP1: BioMAP Diversity Plus: SAg Assay for Monocyte Chemoattractant Protein-1 (MCP1) Biomarker Activity (AID 2283090); details: primary human HUVEC with PBMC; actives raise or lower the signal
Procedure, shortened: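 Values derive from bidirectional fitting of ELISA-measured MCP1 against DMSO controls. Readings were taken 24 h after dosing human vascular endothelial cells co-cultured with peripheral blood mononuclear cells under superantigen stimulation.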

[17] = read-out: E-selectin (Homo sapiens) (UniProt P16581); assay: BSK_SAg_Eselectin: BioMAP Diversity Plus: SAg Assay for Eselectin Biomarker Activity (AID 2283091); details: primary human HUVEC with PBMC; actives raise or lower the signal
Procedure, shortened: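 E-selectin ELISA readout at 24 h post-dosing in human umbilical vein endothelial cell/PBMC co-culture; gain or loss of signal fitted relative to DMSO baseline.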

[18] = BSK_LPS_PGE2: BioMAP Diversity Plus: LPS Assay for Prostaglandin E2 (PGE2) Biomarker Activity (AID 2283082); details: primary human HUVEC with PBMC; actives raise or lower the signal
Procedure, shortened: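 PGE2 release measured by ELISA in an LPS-activated co-culture of human umbilical vein endothelial cells and peripheral blood mononuclear cells, read at 24 h post-dosing. DMSO served as baseline for bidirectional curve fitting.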

Measured: AC50

Sequence of Tumor necrosis factor (Homo sapiens) (P01375 whole entry, looked up): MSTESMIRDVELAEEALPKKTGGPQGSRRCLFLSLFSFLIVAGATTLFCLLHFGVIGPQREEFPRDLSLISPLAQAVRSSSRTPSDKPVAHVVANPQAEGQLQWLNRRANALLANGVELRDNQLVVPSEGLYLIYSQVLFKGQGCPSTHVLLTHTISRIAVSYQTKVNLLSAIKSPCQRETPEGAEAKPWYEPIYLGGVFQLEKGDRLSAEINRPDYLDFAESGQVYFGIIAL
Sequence of E-selectin (Homo sapiens) (P16581 whole entry, looked up): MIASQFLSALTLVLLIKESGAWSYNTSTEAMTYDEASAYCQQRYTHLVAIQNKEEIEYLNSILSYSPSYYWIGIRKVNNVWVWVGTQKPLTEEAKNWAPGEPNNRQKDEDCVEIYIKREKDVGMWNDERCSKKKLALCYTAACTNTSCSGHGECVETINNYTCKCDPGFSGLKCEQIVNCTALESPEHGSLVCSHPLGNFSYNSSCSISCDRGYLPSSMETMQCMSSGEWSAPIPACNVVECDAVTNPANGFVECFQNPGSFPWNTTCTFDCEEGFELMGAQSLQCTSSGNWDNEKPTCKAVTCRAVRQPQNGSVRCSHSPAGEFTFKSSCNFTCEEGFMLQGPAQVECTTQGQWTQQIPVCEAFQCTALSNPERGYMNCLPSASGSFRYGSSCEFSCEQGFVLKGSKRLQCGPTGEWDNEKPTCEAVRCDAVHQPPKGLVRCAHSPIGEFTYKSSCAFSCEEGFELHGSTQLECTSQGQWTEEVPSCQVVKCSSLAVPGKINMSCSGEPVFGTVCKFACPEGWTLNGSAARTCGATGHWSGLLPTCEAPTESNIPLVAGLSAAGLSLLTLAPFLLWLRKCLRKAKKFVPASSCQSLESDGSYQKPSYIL

CCCc1cc(=O)[nH]c(=S)[nH]1
not listed: [18]
inactive: all other assays above

CCCCC(CC)COC(=O)CC(C(=O)OCC(CC)CCCC)S(=O)(=O)O (centres undefined)
active: [1] 2.66 µM | [2] 3.25 µM | [3] 4.84 µM | [4] 12 µM | CD40, CD40 (gene 958) [5] 32.3 µM | [6] 38 µM | [7] 31.6 µM | [8] 30.7 µM | [9] 32.3 µM | [10] 30.9 µM | [11] 31.4 µM | [12] 32 µM | [14] 36.5 µM | CD38, CD38 (gene 952) 35.3 µM | CD40, CD40 (gene 958) [15] 35.5 µM | CD69, CD69 (gene 969) 32.1 µM | [16] 33 µM | [17] 34.1 µM
inactive: [18] | [13]

Oc1ccc2ccccc2c1N=Nc1ccccc1
active: [1] 6.33 µM | [3] 3.97 µM | [13] 1.98 µM | [17] 4.27 µM
not listed: [10] | [18]
inactive: all other assays above

CCCCCCCCCCO
active: [12] 0.152 µM
not listed: [3]
inactive: all other assays above

O=C(OCCCCCOC(=O)c1ccccc1)c1ccccc1
active: [13] 12.7 µM
not listed: [3] | CD40, CD40 (gene 958) [15] | CD69, CD69 (gene 969)
inactive: all other assays above

FC(F)(F)C(F)(F)C(F)(F)C(F)(F)C(F)(F)C(F)(F)CCI
not listed: [10] | CD40, CD40 (gene 958) [15] | CD69, CD69 (gene 969)
inactive: all other assays above

CCCCCCCCCCC
not listed: [3] | CD40, CD40 (gene 958) [15] | CD69, CD69 (gene 969)
inactive: all other assays above

Cc1ccc(C)c(C)c1
not listed: [10] | CD69, CD69 (gene 969)
inactive: all other assays above

O=c1[nH]cc(F)c(=O)[nH]1
active: CD40, CD40 (gene 958) [5] 20.4 µM | [14] 20.4 µM
not listed: [10] | CD69, CD69 (gene 969) | [18]
inactive: all other assays above

CNCc1cc(F)ccc1Oc1ccc(Cl)c(Cl)c1
active: [4] 30.5 µM | CD40, CD40 (gene 958) [5] 15 µM | [7] 15.7 µM | [8] 30 µM | [13] 0.461 µM | CD38, CD38 (gene 952) 28.5 µM | CD69, CD69 (gene 969) 26.3 µM | [16] 26.4 µM | [17] 20 µM
not listed: [10] | CD40, CD40 (gene 958) [15]
inactive: all other assays above

CN[C@H]1CC[C@@H](c2ccc(Cl)c(Cl)c2)c2ccc(S(N)(=O)=O)cc21
active: [1] 19.9 µM | [2] 14.9 µM | [3] 20.9 µM | [4] 18.6 µM | CD40, CD40 (gene 958) [5] 20 µM | [6] 30.5 µM | [7] 20 µM | [8] 26.6 µM | [9] 24.1 µM | [11] 30.1 µM | [12] 32.2 µM | [13] 23.3 µM | [14] 20 µM | CD38, CD38 (gene 952) 27.7 µM | [16] 25.2 µM | [17] 20 µM

Cc1cc(NC(=O)C(=O)O)cc(C)c1Oc1ccc(O)c2c1CCC2
active: [13] 0.844 µM
not listed: [3] | CD40, CD40 (gene 958) [15]
inactive: all other assays above

CC1=C(/C=C/C(C)=C/C=C/C(C)=C/CO)C(C)(C)CCC1
inactive: [1] | [2] | [4] | CD40, CD40 (gene 958) [5] | [7] | [8] | [9] | [12]
active: [3] 32.3 µM | [6] 4.25 µM | [11] 8.45 µM | [13] 5.39 µM | [14] 30.5 µM | CD38, CD38 (gene 952) 32.7 µM | CD40, CD40 (gene 958) [15] 26.4 µM | CD69, CD69 (gene 969) 20.9 µM | [16] 20.9 µM | [17] 12.8 µM

CCCCOC(=O)CCCCCCCCC(=O)OCCCC
not listed: [10] | CD69, CD69 (gene 969) | [18]
inactive: all other assays above
